# The list is not random: actives were taken first. Their share in the collection is about 0.83%.
# MLL CXXC-DNA inh – inhibitors of human MLL CXXC domain-DNA interaction; Potency, µM (series often up to 115 µM), hits mostly inhibitors; AID 2662; 0.037% of 290,000 active; MLL-CXXC / FITC-HOXA9 DNA fluorescence polarization; Q03164; active means well fitted inhibition curve with a large enough effect in the polarisation, with a control signal flat, not every such curve was filed as active; inconclusive means small, poorly fitted or top-dose-only effect, or effect the other way, or a change in a side signal; inactive means no such curve, though single readings can be large or run the other way; the % refers to the polarisation
#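 Fluorescence polarization: 7 uM MLL-CXXC (stock) preincubated 5 min with compounds, then 50 nM fluorescein-HOX-A9 DNA (stock) added; 30 min ambient. Buffer 50 mM Tris-HCl pH 7.5, 50 mM NaCl, 1 mM DTT, 0.05% BSA.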
# CtBP-E1A inh – CtBP/E1A binding inhibition; activity change, % (test concentration not listed); AID 651724; AlphaScreen GST-E1A/His-CtBP binding, 1536-well; stronger effect = lower value; 0.49% of 340,000 active
#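 Steps: dispense buffer (Tris pH 8.0, NaCl 300 mM, TCEP 1 mM, BSA, Tween 20); add 5X protein mix (GST-E1A, His-CtBP, 125 nM each); pin 23 nL compound; 2 h at 37 °C, dark; add 5X beads (50 ug/mL); 1 h; read.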
# Menin-MLL FL inh – menin-MLL binding inhibition, fluorescein peptide; AID 1766; 290,000 tested, under 10 active; Fluorescence polarization, fluorescein-MLL peptide displacement from menin; FP activity change, % at 61.4 µM; active means well fitted curve in the direction sought with a large enough effect in the polarisation, not every such curve was filed as active; inconclusive means small, poorly fitted or top-dose-only effect, or effect the other way, or a change in a side signal; inactive means no such curve, though single readings can be large or run the other way; the % refers to the polarisation
# Menin MLL FP TR – displaces Texas Red mutant MLL peptide from human menin. O00255. Menin + Texas Red MLL mutant peptide, fluorescence polarization. Potency, µM (highest dose often 61.6 µM), actives largely listed as inhibitors. 0.23% of 270,000 active. AID 1768; active means well fitted inhibition curve with a large enough effect in the polarisation, with a control signal flat, not every such curve was filed as active; inconclusive means small, poorly fitted or top-dose-only effect, or effect the other way, or a change in a side signal; inactive means no such curve, though single readings can be large or run the other way; the % refers to the polarisation
# Target sequence (O00255 whole entry, looked up): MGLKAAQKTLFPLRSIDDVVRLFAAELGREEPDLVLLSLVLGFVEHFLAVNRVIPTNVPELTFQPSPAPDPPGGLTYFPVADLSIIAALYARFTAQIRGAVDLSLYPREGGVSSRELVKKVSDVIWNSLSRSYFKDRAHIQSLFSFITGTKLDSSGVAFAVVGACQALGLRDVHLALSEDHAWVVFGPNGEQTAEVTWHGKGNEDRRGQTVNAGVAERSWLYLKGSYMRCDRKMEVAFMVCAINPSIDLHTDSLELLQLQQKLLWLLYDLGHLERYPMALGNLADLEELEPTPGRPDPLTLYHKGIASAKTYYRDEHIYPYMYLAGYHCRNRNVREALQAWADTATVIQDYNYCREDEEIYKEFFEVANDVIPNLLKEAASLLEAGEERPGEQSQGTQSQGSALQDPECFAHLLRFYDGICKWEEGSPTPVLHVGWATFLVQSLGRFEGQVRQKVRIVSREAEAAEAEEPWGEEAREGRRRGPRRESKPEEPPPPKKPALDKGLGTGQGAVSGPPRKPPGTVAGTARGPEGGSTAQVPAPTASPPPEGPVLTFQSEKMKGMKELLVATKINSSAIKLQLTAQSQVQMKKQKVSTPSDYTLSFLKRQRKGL
# Six1-Eya2 inh – Six1/Eya2 interaction inhibition; activity change, % (test concentration not listed); 0.56% of 360,000 active; AlphaScreen GST-Six1/His-Eya2 binding, biochemical; stronger effect = lower value; Q15475+O00167
#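 GST-Six1 + His-Eya2 (5X stock: 250/500 nM); Tris pH 8.0, 300 mM NaCl, 0.05% BSA, 0.02% Tween 20; GSH donor/Ni acceptor beads; 1 h 37 °C dark; AlphaScreen readout.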
# GLS inhibitor – blocks human kidney-isoform glutaminase activity; 0.21% of 410,000 active; Potency, µM (top dose mostly 45.5 µM), actives largely listed as inhibitors; GLS enzymatic activity, qHTS titration; O94925; active means well fitted inhibition curve with a large enough effect; inconclusive means small, poorly fitted or top-dose-only effect, or another doubt; inactive means no such curve, though single readings can be large or run the other way
#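 Glutamate formation by hKGA was monitored fluorometrically using coupled glutamate oxidase, HRP and Amplex Red. Substrate was added as 1 mM L-glutamine solution; incubation was 30 min at RT after an initial read.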
# A number is an active result; 0 = inactive; ? = inconclusive; - = no result given; [ ] = remark or other dose. Unless noted, no stated cut-off is given here; in the data, active means activity change below about -65%; inconclusive means mostly about -30% to -63%; inactive means weaker than that.
SMILES,MLL CXXC-DNA inh,CtBP-E1A inh,Menin-MLL FL inh,Menin MLL FP TR,Six1-Eya2 inh,GLS inhibitor
O=C(CSc1nc2ccccc2nc1Cc1ccc(Cl)cc1)N1CCN(c2ccccc2F)CC1,-,-,-,-,-,0
O=C(CSc1nc2ccccc2s1)N1c2ccccc2Sc2ccc(C(F)(F)F)cc21,?,0,0,?,0,0
COc1cccc(/C=N/n2c(C3CCCCC3)n[nH]c2=S)c1O,0,0,0,0,0,7.9µM
Cc1ccc(/C=N/Nc2nc(C(C)(C)C)cs2)o1,0,-,0,0,0,0
O=C(CNCc1ccccn1)Nc1ccc([N+](=O)[O-])cc1C(=O)Nc1ccccc1F,0,-88.6,0,0,-93.3,0
COc1cc2[nH]cc(C(=O)NCc3cccs3)c(=O)c2cc1OC,-,-72.6,-,-,?,0
COc1ccc(NC2CC(=O)N(c3cc([N+](=O)[O-])ccc3C)C2=O)cc1 (centres undefined),0,0,0,0,0,7.1µM
O=C(CN1CCN(Cc2ccccc2)CC1)Nc1ccc([N+](=O)[O-])cc1C(=O)Nc1ccccc1F,0,-,0,0,0,0
CC(=O)OCC1OC(c2ccc3c(c2)OCO3)C=CC1OC(C)=O (centres undefined),-,-,0[11.7 µM],0[11.7 µM],-,-
O=C(CSc1ccc(-c2ccccn2)nn1)NC1CCCCC1,0,-72,0,0,-90,0
CCN(CC)c1ccc(/C=C2\C(=O)N(c3nnc(C)c(=O)[nH]3)N=C2C)cc1,0,-92,?,-,-92,0
COc1cccc(/C=N/NC(=O)C(c2ccncc2)N2CCOCC2)c1 (centres undefined),0,0,0,-,0,0
CCNC(=S)N1CCN(c2ccccn2)CC1,0,0,0,0,0,0
Cc1cc(NC(=O)c2ccc(Cn3nc(C)c(Br)c3C)o2)no1,0,0,0,0,-69.6,0
O=C(CN1C(=O)/C(=C\c2ccco2)SC1=S)Nc1ccc(O)cc1C(=O)O,0,-,-,-,?,?
CCC(C(=O)Nc1ccc(C(=O)Nc2ccccc2C(=O)O)cc1)c1ccccc1 (centres undefined),0,-81.2,-,-,?,0
c1ccc(-c2nn[nH]n2)c(Nc2cccc3c2CCCC3)c1,-,-,0,?,-,-
O=C1C(=O)c2cccnc2-c2ncccc21,-,-80,-,-,-83,0
COc1ccc(/C=C(\C#N)C(=O)NCCc2ccccc2)cc1OCc1ccccc1,0,0,0,0,0,0
COc1ccccc1NS(=O)(=O)c1cc(NC(=O)c2cnccn2)ccc1N1CCOCC1,0,-73.1,0,-,?,0
Cc1ccnc2c1ccc1c(C)ccnc12,-,-92,-,-,-92,0
Cc1cc(N)ccc1-n1c(C)ccc1C,0,0,0,?,0,0
Cc1ccc(NC(=S)c2nc3ccccc3[nH]2)c(C)c1,0,?,0,?,-72.0,0
CC(=O)NC(c1ccc(C(C)C)cc1)c1ccc2cccnc2c1O (centres undefined),0,?,0,0,?,0
CC(=O)OC1CC2C(C)(C)C(O)CC[C@@]2(C)C2CC[C@@]3(C)C(c4ccoc4)OC(=O)C4O[C@@]43[C@]12C (some centres undefined),-,-,0,0,-,-
SMILES,MLL CXXC-DNA inh,CtBP-E1A inh,Menin-MLL FL inh,Menin MLL FP TR,Six1-Eya2 inh,GLS inhibitor
CCOc1ccc(C(=O)N/N=C(\c2ccccc2)c2ccccn2)cc1,0,-67,0,?,?,0
CC(/C=N/NC(=O)c1n[nH]c2c1CCC2)=C\c1ccccc1,0,0,0,0,0,0
CC(C)OC(=O)c1c(-c2ccccc2)c(-c2ccccc2)nn(C)c1=O,-,-,-,-,-,0
Cc1ccc(C(=O)NC(=S)NNC(=O)c2ccccc2O)cc1,0,0,?,?,-88,0
COc1ccc(/C=C/C(=O)O)cc1,0,0,0,0,0,0
Cc1cc(N)ccc1N1CCCC1,?,0,0,28.2µM,0,0
CC(=O)c1ccc(NC(=O)COC(=O)c2ccccc2N=Nc2ccc(N(C)C)cc2)cc1,0,0,0,?,-68.5,0
Fc1cccc(Cl)c1CNc1ccc(N2CCCC2)cc1,0,?,0,?,?,7.94µM
CCc1ccc(/C(C)=N/NC(=O)c2ccccn2)cc1,0,0,0,0,0,0
Cc1nc2scc(-c3ccccc3)c2c(=O)n1N=C1C=CC(=O)C=C1,0,0,0,0,0,3.16µM
O=C(N/N=C/c1cc(Br)ccc1O)C(c1ccncc1)N1CCOCC1 (centres undefined),0,0,0,0,-89.2,0

# Bioassay records (PubChem)
